According to PubChem BioAssay (EPA / NIEHS):
The source made the active and inactive calls. How the source made its calls: active means hit-call score of the fitted dose curve at least 0.9, where 1 is the maximum; inactive means score below 0.9.

Assay: CCTE_Shafer_MEA_dev_burst_rate: CCTE's Neural Network Formation Assay for Burst Rate, Shafer Lab (AID 2284042);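 on AC50: potency for loss of burst rate below DMSO control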
How it was run: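 Rat primary cortical cultures on PEI/laminin MEA; compound from plating, re-dosed at DIV 5, 9 media change. Single-electrode bursts/recording length, well mean of active electrodes; AUC over DIV 5–12 recordings; loss-of-signal vs DMSO.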

**Q.** Which AC50 does the source give for `BrC1CC(Br)CC(Br)CC(Br)CC(Br)CC(Br)C1` (stereo not given) here?
**A.** Its AC50 is 4.73 µM (active).

**Q.** Which AC50 does the source give for `CC(CNC(=S)[S-])NC(=S)[S-].[Zn+2]` (stereo not given) here?
**A.** The AC50 was 9.92 µM (active).

**Q.** With `CC(=O)N[C@@H](CC(=O)O)C(=O)O` as the molecule, how does the outcome read?
**A.** The outcome was “inactive”.

**Q.** Which outcome does the source give for `CC(C)c1nn(C(=O)NC(C)(C)C)c(=O)n1N` here?
**A.** Its outcome is “inactive”.

**Q.** With `Cc1[nH]n(C)c(=O)c1C(=O)c1ccc(C(F)(F)F)cc1S(C)(=O)=O` as the molecule, how does the outcome read?
**A.** Its outcome is “inactive”.

**Q.** For `Brc1cc(Br)c(Oc2cc(Br)c(Br)cc2Br)cc1Br`, which outcome is on record?
**A.** The outcome was “inactive”.

**Q.** For `F`, which outcome is on record?
**A.** The outcome was “inactive”.

**Q.** Which outcome does the source give for `[O]=[V]([OH])([OH])[OH]` here?
**A.** The outcome was “inactive”.

**Q.** With `CCCCCC(C)(CC)C(=O)NC` (stereo not given) as the molecule, how does the outcome read?
**A.** The outcome was “inactive”.

**Q.** With `C[C@@H]1CCO[C@H]2Cn3cc(C(=O)NCc4ccc(F)cc4F)c(=O)c(O)c3C(=O)N12` as the molecule, how does the AC50 read?
**A.** Its AC50 is 1.67 µM (active).

**Q.** Which AC50 does the source give for `CN(C)CCCn1cc(C2=C(c3c[nH]c4ccccc34)C(=O)NC2=O)c2ccccc21` here?
**A.** Its AC50 is 1.61 µM (active) [middle of 4 runs].

**Q.** With `CCCCCC=C(C)C(CC)CCO` (stereo not given) as the molecule, how does the outcome read?
**A.** The outcome was “inactive”.

**Q.** With `CCc1ccccc1` as the molecule, how does the outcome read?
**A.** Its outcome is “inactive”.

**Q.** Which outcome does the source give for `C[C@@H]1CC[C@@H](C(C)(C)O)[C@H](O)C1` here?
**A.** The outcome was “inactive”.

**Q.** With `CC(C)O` as the molecule, how does the outcome read?
**A.** Its outcome is “inactive”.
